Compound activity from PubChem.
hcDAF12 agonist = H. contortus DAF-12 activation, primary screen | HEK293 hcDAF-12 lit1-tk-luc reporter, luminescence; 0% DMSO, 100% Δ7-dafachronic acid | actives 1.4% (n = 370,000) | activation, % at 6.8 µM;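 active = activation above the mean of all tested compounds plus 3 SD, cut at about 5.5% in these data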
DAX1 inh-1 = NR0B1 (DAX1) inhibition; P51843; HEK293 Gal4-DAX1 luciferase reporter, luminescence; inhibition, % at 6.75 µM; actives 0.99% (n = 340,000);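 active = inhibition above the mean over all tested compounds plus 3 SD, cut at about 4.2% in these data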;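 also: inhibition shows as a rise in luminescence from relieved DAX1 repression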
Target sequence (P51843 207-470 limits assumed): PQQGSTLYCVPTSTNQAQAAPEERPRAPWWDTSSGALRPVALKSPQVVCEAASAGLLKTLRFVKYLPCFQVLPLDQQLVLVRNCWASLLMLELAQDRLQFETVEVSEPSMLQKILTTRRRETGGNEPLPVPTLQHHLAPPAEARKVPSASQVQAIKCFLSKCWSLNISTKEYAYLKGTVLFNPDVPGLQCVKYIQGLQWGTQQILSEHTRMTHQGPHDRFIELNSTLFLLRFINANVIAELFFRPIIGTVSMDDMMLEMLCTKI
DAX1 inh-2 = blocks DAX1 repression of SF-1 activated StAR promoter; HEK293T StAR-luciferase reporter, SF-1/DAX-1 repression relief; inhibition, % at 6.8 µM; actives 1.1% (n = 370,000); AID 652010;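 active = inhibition above the mean over all tested compounds plus 3 SD, cut at about 3.6% in these data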;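 also: higher inhibition means more luminescence from relief of DAX-1 repression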
ssDAF-12 act = activators of S. stercoralis DAF-12 nuclear receptor; actives 1% (n = 370,000); activation, % at 6.8 µM; HEK293 ssDAF-12/GRIP1 lit1-tk-luc reporter, luminescence; % of 3 µM dafachronic acid response;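 active = activation above the mean over all tested compounds plus 3 SD, cut at about 0.9% in these data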
hgDAF-12 ag = hgDAF-12 agonism, primary luciferase screen. HEK293 GAL4-hgDAF12 UAS-luciferase reporter, agonist luminescence; normalized to butyrate control. actives 1.8% (n = 370,000). activation, % at 6.8 µM;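 active = activation above a cutoff set at the mean of all screened compounds plus 3 SD, cut at about 10% in these data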
LXR ag = activates human LXR-beta, counter-screen for hcDAF-12 agonists; shares compounds with hcDAF12 agonist; HEK293 Gal4-LXR tk-luc reporter, luminescence, 24 h; normalized: DMSO 0%, positive control 100%; activation, % at 6.8 µM; 3,400 tested, under 10 active; AID 743027;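 active = mean percent activation of the reporter above a cutoff set as the average over tested compounds plus their standard deviation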
hcDAF12 conf = hcDAF-12 agonism, confirmation assay; shares compounds with hcDAF12 agonist; HEK293 hcDAF-12 lit1-tk-luc reporter, luminescence; % of Δ7-dafachronic acid response; activation, % at 6.8 µM; actives 61% (n = 3,400);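 active = mean activation across triplicate tests above the threshold derived from the earlier primary screen, cut at about 5.5% in these data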
hgDAF12 ag = hgDAF-12 agonism, confirmation assay | activation, % at 6.8 µM | actives 80% (n = 3,300) | shares compounds with hgDAF-12 ag | HEK293 GAL4-hgDAF12 luciferase reporter, agonist mode; percent of butyrate response;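 active = mean activation over triplicate wells above the hit cutoff derived from the earlier primary screen, cut at about 11% in these data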
LXRb DAF12 ctr = activates human LXR-beta, counter-screen for DAF-12 agonists. HEK293 Gal4-LXR luciferase reporter, 24 h. AID 743051. activation, % at 6.8 µM. shares compounds with hgDAF-12 ag. 3,300 tested, under 10 active;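 active = mean activation of the triplicate above a set limit carried over from the primary screen, none filed active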
A number is an active result; 0 = inactive; - = no result shown. A selection: hits, their analogues and other compounds. The true share with any hit is near 4.1%.

SMILES	hcDAF12 agonist	DAX1 inh-1	DAX1 inh-2	ssDAF-12 act	hgDAF-12 ag	LXR ag	hcDAF12 conf	hgDAF12 ag	LXRb DAF12 ctr
Cn1c(CNc2ccc(Br)cc2)nc2ccccc21	12	4.7	0	1.4	14	0	11	18	0
COCCCN1CC23C=CC(O2)C(C(=O)O)C3C1=O (stereo unspecified)	0	0	0	0	0	-	-	-	-
CN1C(=O)c2cc(NC(=O)Nc3ccccc3)ccc2OC[C@H]2O[C@@H](CC(=O)NC3CCC3)CC[C@@H]21	0	-	0	0	0	-	-	-	-
Cc1nc2ccccn2c1C(=O)N/N=C/c1ccc2c(c1)OCO2	0	0	0	0	0	-	-	-	-
O=C(CN1C(=O)CCC1=O)Nc1nc(-c2nc3ccccc3s2)cs1	7.6	0	4.5	1.2	16.1	0	0	12.2	0
Cc1scc(C(=O)N/N=C/c2ccc(Cl)s2)c1C	8.2	6.2	0	0	14	0	0	15	0
COc1ccc(CNC(=O)COC(=O)c2ccc(OCC3CCCO3)cc2)cc1 (stereo unspecified)	0	0	0	0	0	-	-	-	-
O=C(CNC(=O)c1ccccc1F)c1ccccc1	7.0	0	0	1.1	17	0	0	14	0
O=C(COC(=O)COc1ccccc1F)NCCc1ccc(F)cc1	0	0	0	0	0	-	-	-	-
COC(=O)[C@]12C[C@H](CC(=O)NCCCCc3ccccc3)C(=O)N(Cc3ccccc3)C1=C[C@H](C1CCCC1)O[C@@H]2C	0	-	0	0	0	-	-	-	-
CCN(CC)c1ccc(C(=O)Nc2cccc(F)c2)cc1	7.2	0	0	0	15	0	0	19	0
NNC(=O)c1cccc(COc2ccccc2Br)c1	7.2	0	0	1.2	16	0	6.5	15	0
CCCn1c(/N=C/c2ccc3c(c2)OCO3)nc2ccccc21	0	0	0	0	0	-	-	-	-
COc1ccc(C(=O)Nc2ccc3ccccc3c2)c(OC)c1	16	5.8	0	3.7	15	0	15	26	0
COC(=O)c1cc(-c2ccc(C(C)(C)C)cc2)c(=O)n2c1CCC2	7.1	-	0	0	0	0	0	-	-
Cc1cccc(Nc2nc(-c3ccc(F)c(C)c3)cs2)n1	9.0	5.4	0	1.2	14	0	7.7	17	0
COc1ccc(OC)c(C2CC(=O)Nc3c2c(=O)[nH]c2ncnn32)c1 (stereo unspecified)	0	0	0	0	0	-	-	-	-
CN1CCSc2ccc(C(=O)Nc3cccc(F)c3)cc21	11	7.4	3.8	2.0	24	0	8.3	25	0
Cc1nc(N)sc1N=Nc1ccc(Br)cc1	8.6	5.4	3.9	1.5	17	0	0	21	0
CCCCNC(=O)C1(C(=O)c2ccc(OC)cc2)CC(c2ccccn2)=NO1 (stereo unspecified)	0	-	0	0	0	-	-	-	-
COc1ccc2nc(NC(=O)c3ccccc3F)sc2c1	6.9	0	0	0	15.8	0	6.2	21.0	0
Nc1ccc(C#Cc2ccccc2)cc1	0	0	0	0	0	-	-	-	-
CC(=O)O[C@@H](Cc1ccc(O)cc1)C(=O)CC(C)C	0	-	0	0	0	-	-	-	-
Cc1ccc2c(c1)N=C(c1ccccc1)CC(C(Cl)Cl)=N2	15	0	0	1.8	14	0	8.1	19	0
O=C(NCc1ccc(Cl)nc1)c1ccc2nc([C@@H]3O[C@H](CO)[C@H](O)[C@H](O)[C@H]3O)[nH]c2c1	0	-	0	0	0	-	-	-	-
SMILES	hcDAF12 agonist	DAX1 inh-1	DAX1 inh-2	ssDAF-12 act	hgDAF-12 ag	LXR ag	hcDAF12 conf	hgDAF12 ag	LXRb DAF12 ctr
Oc1ccc(-c2cnc(-c3ccc(O)cc3)nc2)cc1	6.9	0	0	1.2	17	0	8.7	17	0
Cc1ccc2oc(-c3ccccc3)c(C(=O)O)c(=O)c2c1	6.7	0	0	0	18	0	6.1	18	0
CC[C@@H](CCCCCCCn1ccc2ccccc21)CCC(=O)N(c1ccccc1)c1ccccc1	0	-	0	0	0	-	-	-	-
COc1cc(CNCCc2ccc(F)cc2)ccc1OCc1ccc(Cl)nc1	0	0	0	0	0	-	-	-	-
Cc1cccc(C(=O)n2c(=S)nc3cc(C)ccn32)c1	6.6	4.6	3.7	0	15.7	0	6.6	13.3	0
Clc1ccccc1Nc1nc(-c2cccnc2)cs1	11	9.5	3.7	1.1	34	0	7.3	24	0
COc1ccc(C(=O)Cn2c(=N)n(C)c3ccccc32)cc1	13.7	4.5	0	1.7	17.5	0	9.1	19.4	0
CCCNC(=O)Cn1c(=O)oc2cc(S(=O)(=O)N3CC(C)CC(C)C3)ccc21 (stereo unspecified)	0	0	0	0	0	-	-	-	-
COC1=C[C@H](C(=O)NCCNC(C)=O)[C@@]2(C)Cc3ccccc3[C@H]2CC1=O	0	-	0	0	0	-	-	-	-
COc1ccc(-c2coc3cc(OC4OC(CO)C(O)C(O)C4O)ccc3c2=O)cc1 (stereo unspecified)	0	0	0	0	0	-	-	-	-
Cc1ccc(NC(=O)N(C)c2ccccc2)cc1	0	0	0	0	0	-	-	-	-
Cc1c(C(=O)NCCCN2CCOCC2)oc2ccc(S(=O)(=O)N3CCOCC3)cc12	0	0	0	0	0	-	-	-	-
COc1cccc(N=c2oc3ccccc3cc2-c2nc3ccccc3[nH]2)c1	15	0	0	2.6	16	0	6.7	19	0
COc1cc(NS(=O)(=O)c2ccc(NC(=O)COc3ccccc3C)cc2)nc(OC)n1	0	0	0	0	0	-	-	-	-
COc1cc(OC)cc(-c2nc3ccccc3s2)c1	8.6	0	0	0	17	0	13	15	0
COC(=O)C1=C[C@@H]([C@@H](C)[C@H](OC)c2ccccc2Br)[C@@H]2OCCC[C@H]12	0	-	0	0	0	-	-	-	-
CCOC(=O)NC(=O)c1cn(Nc2ncc(C(F)(F)F)cc2Cl)c(=O)[nH]c1=O	0	0	0	0	0	-	-	-	-
O=S1(=O)CCSC[C@@H](CNCc2ccco2)N1	0	-	0	0	0	-	-	-	-
CN(C)Cc1cc(C(C)(C)c2ccccc2)ccc1O	0	0	0	0	0	-	-	-	-
Cc1cc(C(=O)Nc2ccc3ccccc3c2)oc1C	7.3	0	0	0	19.0	0	6.9	19.2	0
Cc1c(Cl)cccc1NC(=O)c1ccco1	0	0	0	0	0	-	-	-	-
O=c1c2ccccc2oc2cc(NCCCn3ccnc3)ccc12	7.2	0	3.7	1.2	14	0	0	17	0
C[C@H]1C2CC(OC(=O)NCc3ccc(Cl)cc3)C(C2)[C@H]2CCCCN21 (stereo partly specified)	0	-	0	0	0	-	-	-	-
